Laboratory results as given in PubChem BioAssay AID455 (Sanford-Burnham Center for Chemical Genomics, 2006).
About 20 (0.2%) of roughly 10,000 compounds were called active.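 How the source made its calls: active means a compound raising TNF-alpha-driven VCAM-1 surface staining, with its hit status upheld on visual or statistical review; inactive means the rest, including hits rejected on review.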 The entries come from a sample that favours actives as a whole.

test: enhancers of VCAM-1 display on endothelial cells, cell-based, plate reader, pooled HUVEC, TNFa stimulus (AID 455); conditions: HUVEC TNFa-induced VCAM-1 immunofluorescence, 100% set by best visually verified hit, concentration not given here

augmentation, inactive:
COc1ccc(N2CCN(CCNS(=O)(=O)c3cccc4nsnc34)CC2)cc1, Cc1ccc(S(=O)(=O)N2CCC(C(=O)NCCN3CCCCCC3)CC2)cc1, CC(=O)SCCC(=O)Nc1ccccc1, Cc1cccc(CCNC(=O)C2CCCN(S(=O)(=O)c3cnc[nH]3)C2)c1 (centres undefined), COC(=O)C1C2C=CC3(CN(CC4CCCO4)C(=O)C13)O2 (centres undefined), O=C(CCN1C(=O)COc2ccccc21)NCCN1CCN(c2cccc(Cl)c2)CC1, C=CCn1c(=O)[nH]c2cc(C(=O)N3CCN(c4cc(C)ccc4C)CC3)ccc2c1=O, COC(=O)Cc1cc(=O)[nH]c(Nc2nc3ccccc3o2)n1, CCOC(=O)C1C2C=CC3(CN(Cc4ccco4)C(=O)C13)O2 (centres undefined), c1ccc2c3nnc4n(c-3nc2c1)CCCS4, COc1ccccc1NC(=O)NC(N)=O, CCN1CCN(c2nc(C)nc3c2sc(=S)n3C)CC1, COc1cccc(-n2c(C)nc3c(cnn3-c3ccc(Cl)cc3)c2=O)c1, Cc1nnc(NC(=O)CSc2nc3c(c(=O)n2C)SC(C)C3)s1 (centres undefined), COc1ccc(S(=O)(=O)Nc2ccc(S(=O)(=O)N3CCCCC3)cc2)cc1OC, O=C(CSc1nnc2scc(-c3ccccc3)n12)N1CCN(Cc2ccccc2)CC1, Cc1ccc(CN2C(=O)CCC2C(=O)NCC2CCCO2)cc1 (centres undefined), CC(=O)c1cccc(NC(=O)N2C3CCC2CC(O)(c2cccnc2)C3)c1 (centres undefined), O=C(CCSc1nc(-c2ccco2)cc(C(F)(F)F)n1)NCCc1ccccc1, Cc1ccc2cc3cc(C(=O)NCCN4CCOCC4)oc3nc2c1, CCOc1ccccc1C(=O)NC(C)c1ccc2c(c1)OCO2 (centres undefined), Cc1noc(C)c1COc1cccc(C(=O)Oc2ccc3c(c2)OCO3)c1, CCCCNC(=O)Cn1c(=O)n(C)c2ccccc21, O=C1C2CCCN2C(c2ccc(Cl)cc2)N1c1nccs1 (centres undefined), CC1CCN(C(=O)c2ccc(C(=O)N3CCC(C)CC3)cc2)CC1, COc1ccc(CN2C(=O)c3ccccc3C2C(=O)NC2CCCC2)c(OC)c1 (centres undefined), O=C(NC1CCCCCC1)c1cc(S(=O)(=O)N2CCC3(CC2)OCCO3)ccc1F, COc1cccc(C2C(C(=O)c3cccs3)=C(O)C(=O)N2CCCn2ccnc2)c1OC (centres undefined), COc1ccc2nc(NC(=O)c3ccoc3C)sc2c1
